# In paper PMC7819943, “Rice protein-binding microarrays: a tool to detect cis-acting elements near promoter regions in rice”:
# The full ranking holds about 68,000 sequences; the median of “fluorescence intensity (a.u.)” is about 9,100, and the highest 2% start at about 16,000. The sample as a whole holds a higher share of the highest values than the screen did.
# Biological target: OsWRKY34 (Oryza sativa, UniProt Q0JBA9 1-250)
# Test: protein-binding microarray (RPBM); PBS, 2% BSA, 51.3 ng/ul salmon testes DNA, 50 uM zinc acetate, 200 nM TF, 25 C, 1 h; high values mean tight binding
# Details: protein: recombinant; tags: N-terminal polyhistidine and DsRed monomer fusion (pET32a); label: CyDye5-dUTP incorporated in the synthesized complementary strand; 3' TTTTT single-stranded linker to array surface; dsDNA, one strand shown
# Outline: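 Binding signal is reported as fluorescence intensity per feature (arbitrary units) from an Axon 4000B scanner. Incubation used 200 nM of each Ni–NTA-purified, N-terminally polyhistidine- and DsRed-fused transcription factor from E. coli BL21-CodonPlus on a double-stranded custom Agilent array for 1 h at 25 °C, with 50 µM zinc acetate in the buffer, followed by washing.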
# Chain of OsWRKY34 (Q0JBA9 entry or part of it): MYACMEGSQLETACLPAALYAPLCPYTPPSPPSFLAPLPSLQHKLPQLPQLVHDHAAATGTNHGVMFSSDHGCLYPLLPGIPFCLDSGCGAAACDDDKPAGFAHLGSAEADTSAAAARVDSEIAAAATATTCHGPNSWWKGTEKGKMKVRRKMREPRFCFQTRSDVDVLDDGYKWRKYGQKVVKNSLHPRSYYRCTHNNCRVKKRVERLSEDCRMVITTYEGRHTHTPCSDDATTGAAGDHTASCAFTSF
row,Sequence,binding signal
1,GGGCTTGCGATCGTGTTGTGTTGGGTTGGGTCTTGGGTTTCGGAGTCACCTAGTGCAG,29400 fluorescence intensity (a.u.)
2,GATGAGTCCTCACCTGAGTTTCTTCCGTCCATGGCGGCCGCGGAGTCACCTAGTGCAG,10500 fluorescence intensity (a.u.)
3,TCTCTCTGTGTGTGTTTGTGTCATATATGAGTTTGTGGGTCGGAGTCACCTAGTGCAG,9570 fluorescence intensity (a.u.)
4,TATTTTCCGGATCGAATTGCCACGTAAGGGCCACATCAGTCGGAGTCACCTAGTGCAG,8510 fluorescence intensity (a.u.)
5,TATTAGTGTTTTATTTTCACCGGTTAATATTTTTGTTCTTCGGAGTCACCTAGTGCAG,8880 fluorescence intensity (a.u.)
6,ACGCGCGCTACATTCTCCACCTCTCCACCATTCCAAACTGCGGAGTCACCTAGTGCAG,9850 fluorescence intensity (a.u.)
7,ATGCCATTTTTCCCGTTTGTTGCAATTGCAAAACATTTTTCGGAGTCACCTAGTGCAG,8580 fluorescence intensity (a.u.)
8,GTGGGGTTGGAGGAGGGAGGGAGCTAGCTATAGTTGCTAGCGGAGTCACCTAGTGCAG,9980 fluorescence intensity (a.u.)
9,CCAAGGGTGGGGCCTCTCGTCGTCTCGTCTCCTCTCGTCTCGGAGTCACCTAGTGCAG,20400 fluorescence intensity (a.u.)
10,AAACATGTGCTAAAAAGTCAACGGTGTCAAACATTTTGAACGGAGTCACCTAGTGCAG,10400 fluorescence intensity (a.u.)
11,GCGGGGCGGTGACAACGACGGCGGTGCGGGGCGGTGGTGACGGAGTCACCTAGTGCAG,10300 fluorescence intensity (a.u.)
12,GTTACCGAAGTTTTACTTTATACCATATGTACTCTATCTACGGAGTCACCTAGTGCAG,8060 fluorescence intensity (a.u.)
13,GCCTCGCCTCGCCGCCGGCGGCCACCGTCTCCGCCGCCTCCGGAGTCACCTAGTGCAG,8800 fluorescence intensity (a.u.)
14,TTGCTAAAAAGTCAACGGTGTCAAATATTTCGAAACGGAGCGGAGTCACCTAGTGCAG,12300 fluorescence intensity (a.u.)
15,TGACAGCGGTAGATGTGGGTGGTGGTGGGAGGGGAGGATGCGGAGTCACCTAGTGCAG,16200 fluorescence intensity (a.u.)
16,CTCGTGCTGCTTCCACCCCTCCCTCGTCGCCTTGCCAGTTCGGAGTCACCTAGTGCAG,9440 fluorescence intensity (a.u.)
17,GATCAAACGTTGGTTAAAAAGTCAACGGCGTCATACATTACGGAGTCACCTAGTGCAG,10700 fluorescence intensity (a.u.)
18,GTTTGACACCGTTGACTTTTTTAAATATGTTTGACCGTTTCGGAGTCACCTAGTGCAG,25000 fluorescence intensity (a.u.)
19,AAACTGCACTACTTTATCTTGGTTGTCTTTAGCATAAGAACGGAGTCACCTAGTGCAG,12100 fluorescence intensity (a.u.)
20,ACTGTCCACTCACTTTTTCTTCACCCAGGAGACGAAATTTCGGAGTCACCTAGTGCAG,11200 fluorescence intensity (a.u.)
21,TTGACTTTTTATTAACGTTTGACCATTTGTTTTATTTAAACGGAGTCACCTAGTGCAG,12000 fluorescence intensity (a.u.)

row,Sequence,binding signal
1,ACGGCCTAGTTTTGGTTGAAGTTTTTGGTAGGGGTTAGTTCGGAGTCACCTAGTGCAG,12300 fluorescence intensity (a.u.)
2,GGAGGTGGGGAGGGGAGGAGAGGGGAAGAAGGAAGAAAAACGGAGTCACCTAGTGCAG,13300 fluorescence intensity (a.u.)
3,TTGGATCGTTTGCTTTTCTTTGCCTTTCTTTTGGATTTCTCGGAGTCACCTAGTGCAG,11700 fluorescence intensity (a.u.)
4,CACTCTGCCTCACCTCACCTCACCTCACGTCCTCACCTCCCGGAGTCACCTAGTGCAG,10300 fluorescence intensity (a.u.)
5,GCCGTTTCTTCTTTCTTTTTTTTTTCCGTGTGTGTCGTTTCGGAGTCACCTAGTGCAG,16600 fluorescence intensity (a.u.)
6,CGAATGGTCAAACATATGAGAAAAAGTCAACGATGTCATCCGGAGTCACCTAGTGCAG,13900 fluorescence intensity (a.u.)
7,GGCCCATCTGACCAAGCCCAGCTCGCGTCGTCGTGTTGATCGGAGTCACCTAGTGCAG,8930 fluorescence intensity (a.u.)
8,TGCAGGCTTCCACCGCCCGCCTGTCATTGTCGCCCACTGCCGGAGTCACCTAGTGCAG,8760 fluorescence intensity (a.u.)
9,CAGGTCATTTTGGTGTGTGCTTTGCGGTATTAACTCGTGCCGGAGTCACCTAGTGCAG,8700 fluorescence intensity (a.u.)
10,GTTGCTTTTGCTGGAGTAGTACTTCTATTTATCTTCAAACCGGAGTCACCTAGTGCAG,9100 fluorescence intensity (a.u.)
11,CTAGGAGGAGGATTAGTTCTTGCGCATCGCTTCTGAGCTCCGGAGTCACCTAGTGCAG,8200 fluorescence intensity (a.u.)
12,CACAGATCCACTCCATTGCTTCACTACTGCTTTGCTTTTGCGGAGTCACCTAGTGCAG,11000 fluorescence intensity (a.u.)
13,CATCTTCGCAGCAACTCAGTCATCAGCCCATAGCCATTTACGGAGTCACCTAGTGCAG,8950 fluorescence intensity (a.u.)
14,CAAACGTTGGAAAAAAGTCAACGGCGTCATATATTTTAATCGGAGTCACCTAGTGCAG,15800 fluorescence intensity (a.u.)
15,ACATCCATCCACTCAACCCATTCTACCGTATTAAGCCAATCGGAGTCACCTAGTGCAG,8192 fluorescence intensity (a.u.)
16,CGTCTCCGCCGCTGCTTGAATCTGCCGCCACCATCACCGCCGGAGTCACCTAGTGCAG,8910 fluorescence intensity (a.u.)
17,TTAACCTCTCTCTTAATTTCAGTTTGTTTGTTCGTTCGTTCGGAGTCACCTAGTGCAG,9010 fluorescence intensity (a.u.)
18,GCGGAGGAAAGGTGGGGTGGTAAAAAACGGAAAAACCGGACGGAGTCACCTAGTGCAG,8960 fluorescence intensity (a.u.)
19,CTCCCGTGTCCCATTTAAAACCTTCTTCTTCTTCTTCGCTCGGAGTCACCTAGTGCAG,8650 fluorescence intensity (a.u.)
20,GTTGATTTTTTTTAAATATGTTTGACCGTTCGTCTTATTCCGGAGTCACCTAGTGCAG,8600 fluorescence intensity (a.u.)
21,ATCGACCTCCATTTTAACGTACGACTCCCTAAGAGACCCGCGGAGTCACCTAGTGCAG,9660 fluorescence intensity (a.u.)
